Results as given in PubChem BioAssay.
Records with an inconclusive call do not appear. Activity calls are given as the source filed them. Cut-off read from the data, not from the text of the source, unless noted: active = inhibition above about 80%; inactive = the rest.

Tests used:
[1] = SU-DIPG-XXV glioma cell viability, MIPE5.0 library, qHTS (AID 1347068; cut-off not given, nearly all actives have IC50 up to about 30 µM)
[2] = LFS_MB_P medulloblastoma growth inhibition, cell-based, chromothripsis tumors, cisplatin or BGB combos (AID 1671449); details: LFS_MB_P medulloblastoma cells;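 note: cells exposed for 96 hours; 0% = vehicle DMSO and 100% = killing by high DMSO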
[3] = HDN33 neuroblastoma growth inhibition, cell-based, chromothripsis tumors, cisplatin or BGB combos (AID 1671450); details: HDN33 neuroblastoma cells, stronger effect = higher value;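 note: cells exposed to compound for four days; 0% = vehicle DMSO and 100% = cell killing by high DMSO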
[4] = ICB984 medulloblastoma cell growth inhibition, synergistic combos for chromothripsis tumors, cisplatin or BGB combos (AID 1671451; call rule not given here;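 note: cells exposed for 96 hours before readout; 0% = vehicle DMSO and 100% = killing by high DMSO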); details: ICB984 medulloblastoma cells, drug combinations, stronger effect = higher value
[5] = LFS_MB_1R medulloblastoma cell growth inhibition, synergistic combos for chromothripsis tumors, cisplatin or BGB combos (AID 1671452); details: LFS_MB_1R medulloblastoma cells, stronger effect = higher value;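 note: cells exposed for 96 hours before readout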
[6] = HTB85 osteosarcoma cell growth inhibition, synergistic combos for chromothripsis tumors, BGB or cisplatin IC20 combos (AID 1671453); details: HTB85 osteosarcoma cells, drug combinations, stronger effect = higher value;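 note: cells exposed for 96 hours before readout; 0% = vehicle DMSO and 100% = high DMSO killing control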
[7] = CRL2098 osteosarcoma cell growth inhibition, synergistic combos for chromothripsis tumors, BGB or cisplatin IC20 combos (AID 1671454); details: CRL2098 osteosarcoma cells, drug combinations, stronger effect = higher value;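 note: cells exposed for 96 h before readout; 0% = vehicle DMSO and 100% = killing by high DMSO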
[8] = HD-MB03 medulloblastoma cell growth inhibition, synergistic combos for chromothripsis tumors, BGB or cisplatin IC20 combos (AID 1671455; in the data active = inhibition above about 83%;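 note: 0% = vehicle DMSO and 100% = high DMSO as cytotoxic control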); details: HD-MB03 medulloblastoma cells, stronger effect = higher value
[9] = UWB1.289 ovarian carcinoma cell growth inhibition, synergistic combos for chromothripsis tumors, BGB or cisplatin combos (AID 1671456); details: UWB1.289 ovarian carcinoma cells, stronger effect = higher value;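 note: cells exposed to compound for four days; 0% = vehicle DMSO and 100% = killing by high DMSO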
[10] = LFS_MB_2R medulloblastoma cell growth inhibition, synergistic combos for chromothripsis tumors, cisplatin combos (AID 1671457); details: LFS_MB_2R medulloblastoma cells, stronger effect = higher value;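 note: cells exposed to compound for four days before readout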
[11] = MDA-MB-436 breast carcinoma cell growth inhibition, synergistic combos for chromothripsis tumors, BGB or cisplatin combos (AID 1671458; call rule not given here;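 note: cells exposed for 96 hours; 0% = vehicle DMSO and 100% = killing by high DMSO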); details: MDA-MB-436 breast carcinoma growth inhibition, drug combinations, stronger effect = higher value
[12] = UWB1.289_BRCA1 ovarian cancer growth, cell-based, BGB or cisplatin combinations (AID 1671459); details: UWB1.289 BRCA1 ovarian carcinoma, drug combinations, stronger effect = higher value
[13] = human astrocyte viability loss, single and combined drugs, cytotoxicity control for chromothriptic childhood tumor combination screen, cell-based, BGB or cisplatin IC20 combos (AID 1671460); details: Human astrocytes, drug combinations, stronger effect = higher value;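 note: cells exposed to compounds for 96 hours before viability readout; 0% = vehicle and 100% = killing control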
[14] = growth inhibition of BT084 medulloblastoma cells, cell-based, ICGC_MB145, cisplatin and BGB IC40 combos (AID 1671461); details: drug combinations, stronger effect = higher value;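 note: cells exposed to drugs for 96 hours; 0% = vehicle DMSO and 100% = high DMSO full killing control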
[15] = growth inhibition of RCMB18 medulloblastoma cells, cell-based, cisplatin and BGB IC40 combos (AID 1671462); details: stronger effect = higher value;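 note: cells exposed to compound for four days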
[16] = growth inhibition of CRL1545 osteosarcoma cells, cell-based, cisplatin and BGB IC20 combos (AID 1671464); details: stronger effect = higher value;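 note: cells exposed to compound for 96 hours before readout; 0% = vehicle DMSO and 100% = high DMSO killing control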
[17] = measured here: combination with BGB IC40, at 0.05 µM
[18] = measured here: with BGB IC20 combination, at 0.5 µM
[19] = measured here: with cisplatin IC20 combination, at 0.5 µM
[20] = measured here: combination with cisplatin, at 0.5 µM
[21] = measured here: combination with cisplatin, at 5 µM

For `CS(=O)(=O)c1ccc(-c2nnc(/C=C/c3nnc(-c4ccc(C#N)cc4)o3)n2-c2ccccc2Cl)nc1`, the outcome [1] was “inactive”, the inhibition ([2]; at 0.5 µM, stronger effect = higher value) was 1.48% (inactive) and the inhibition ([2]; measured here: combination with BGB IC20, at 0.005 µM) was 2.99%. It also gave an inhibition ([2]; measured here: combination with BGB IC40, at 0.005 µM) of 6.48%, an inhibition [2, 17] of 30.7% and an inhibition ([2]; measured here: combination with cisplatin, at 0.5 µM, stronger effect = higher value) of -5.01%. For the same compound, the inhibition ([2]; measured here: combination with cisplatin, at 5 µM, stronger effect = higher value) was -36.6%, the inhibition ([3]; BGB combo, at 5 µM) was 21% and the inhibition ([3]; at 0.5 µM) was 30.9% (inactive). It also gave an inhibition ([3]; cisplatin combo, at 5 µM) of 23.5%, an inhibition [3, 18] of 33.7% and an inhibition [3, 19] of 23.2%. It also gave an inhibition ([3]; single agent, at 5 µM) of 31.3%, an inhibition ([4]; BGB IC20 combo, at 0.005 µM) of -3.28% and an inhibition ([4]; BGB IC40 combo, at 0.005 µM) of -14.7%. The inhibition ([4]; BGB IC40 combo, at 0.05 µM) was -5.67%, the inhibition ([4]; at 0.5 µM) was -26.5% (inactive) and the inhibition ([4]; cisplatin combo, at 0.05 µM) was -9.85%. For the same compound, the inhibition ([4]; cisplatin combo, at 0.5 µM) was -33.8%, the inhibition ([4]; cisplatin combo, at 5 µM) was -19.1% and the inhibition ([4]; measured here: 5 uM single agent, at 5 µM) was -5.85%. For the same compound, the inhibition ([5]; at 0.5 µM) was -3.64% (inactive), the inhibition [5, 17] was 0.706% and the inhibition [5, 20] was -21.2%. The inhibition [5, 21] was -35.8%, the inhibition ([6]; at 0.5 µM) was 15.7% (inactive) and the inhibition ([6]; measured here: with BGB IC20, at 0.5 µM) was 7.63%. The inhibition ([6]; measured here: with BGB IC20, at 5 µM) was -0.396%, the inhibition ([6]; measured here: with cisplatin IC20, at 0.5 µM) was 4.78% and the inhibition ([6]; measured here: with cisplatin IC20, at 5 µM) was 9.69%. For the same compound, the inhibition ([6]; single agent, at 5 µM) was 38.8%, the inhibition ([7]; at 0.5 µM) was 7.89% (inactive) and the inhibition ([7]; measured here: combination with BGB at IC20, at 0.5 µM) was 3.4%. The inhibition ([7]; measured here: combination with cisplatin at IC20, at 0.5 µM) was 15.6%, the inhibition ([8]; at 0.5 µM) was 11.5% (inactive) and the inhibition ([8]; measured here: combo with BGB at IC20, at 0.5 µM) was 0.481%. For the same compound, the inhibition ([8]; measured here: combo with cisplatin at IC20, at 0.5 µM) was 19.9%, the inhibition ([9]; at 0.5 µM) was 15.3% (inactive) and the inhibition ([9]; measured here: inhibition with BGB combination, at 0.05 µM) was 0.045%. For the same compound, the inhibition ([9]; measured here: inhibition with cisplatin combination, at 0.05 µM) was 15.1%, the inhibition ([10]; at 0.5 µM) was -0.5% (inactive) and the inhibition [10, 20] was 14.1%. The inhibition [10, 21] was -1.82%, the inhibition ([11]; at 0.5 µM) was 7.83% (inactive) and the inhibition ([11]; measured here: BGB combination, at 0.5 µM) was -1.04%. The inhibition ([11]; measured here: BGB combination, at 5 µM) was -5.11%, the inhibition ([11]; measured here: cisplatin combination, at 0.5 µM) was 9.17% and the inhibition ([11]; measured here: cisplatin combination, at 5 µM) was 11.5%. The inhibition ([12]; BGB combination, concentration series, at 5 µM) was 22.9%, the inhibition ([12]; at 0.5 µM) was 12.5% (inactive) and the inhibition ([12]; cisplatin combination, concentration series, at 5 µM) was 17.8%. For the same compound, the inhibition ([13]; at 0.5 µM) was 40.8% (inactive), the inhibition ([13]; measured here: combo with BGB IC20, at 0.5 µM) was 29.7% and the inhibition ([13]; measured here: combo with cisplatin IC20, at 0.5 µM) was 52.2%. For the same compound, the inhibition ([14]; at 0.5 µM) was -12.2% (inactive), the inhibition ([14]; cisplatin combination, at 0.5 µM) was 3.06% and the inhibition ([14]; cisplatin combination, at 5 µM) was 6.23%. The inhibition ([14]; measured here: BGB IC40 combination 0.05 uM, at 0.05 µM) was -3.22%, the inhibition ([14]; single agent, at 5 µM) was -30% and the inhibition ([15]; at 0.5 µM) was 3.73% (inactive). The inhibition ([15]; cisplatin combo, at 5 µM) was 7.03%, the inhibition ([15]; measured here: BGB IC40 combination, at 0.05 µM) was -6.83% and the inhibition [15, 20] was 19.3%. For the same compound, the inhibition ([15]; single agent, at 5 µM) was -0.278%, the inhibition ([16]; at 0.5 µM) was -40.3% (inactive) and the inhibition [16, 18] was -43.6%. The inhibition [16, 19] was -38.6%, the inhibition ([16]; single agent, at 0.05 µM) was -1.31% and the inhibition ([16]; single agent, at 5 µM) was -32.2%.
